Laboratory results taken from PubChem BioAssay AID651956 (Broad Institute, 2012).
Results with a measured potency or affinity are listed apart. Records with an inconclusive call do not appear. Activity calls are given as the source filed them.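 How the source made its calls: active means in every test run, a fitted half-maximal concentration for signal decrease at or below twice the highest tested concentration; inconclusive means runs disagree, flat 30 to 70% decrease, or poor fit; inactive means the rest.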

experiment: miR-122 activators in hepatoma reporter cells, dose response, cell-based, Huh7 psiCHECK-miR122, Renilla luciferase, cherry-picked (AID 651956); details: 48 h; series mostly up to 35 µM;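 further: Renilla luciferase from a miR-122 sensor reporter so lower signal means miR-122 activation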

Row | SMILES | outcome
1 | c1cnc(N2CCN(Cc3c[nH]c4ccccc34)CC2)nc1 | inactive
2 | Cc1ccccc1NCN1C(=O)C2C3C=CC(C3)C2C1=O (stereo not drawn) | inactive
3 | Cc1ccc(OCCN2CCN(c3ncnc4sc(C)c(C)c34)CC2)cc1 | inactive
4 | CC(=O)N1[C@H](CO)[C@H](c2ccccc2)[C@@H]1CN(C(=O)c1ccc(F)cc1)C(C)C | inactive
5 | CN1C(=O)c2cc(NC(=O)c3cccc(F)c3)ccc2OC[C@@H]2O[C@@H](CC(=O)NC3CCC3)CC[C@@H]21 | inactive
6 | CC(C)C(=O)Nc1ccc2c(c1)C(=O)N(C)[C@H]1CC[C@H](CC(=O)Nc3cccc(F)c3)O[C@@H]1CO2 | inactive
7 | C[C@@H]1CN([C@@H](C)CO)C(=O)c2cccc(NC(=O)c3ccc(-c4nccs4)cc3)c2O[C@H]1CN(C)Cc1ccc2c(c1)OCO2 | inactive
8 | CN1C(=O)c2cc(NC(=O)c3cccs3)ccc2OC[C@@H]2O[C@@H](CC(=O)NCCN3CCCCC3)CC[C@@H]21 | inactive
9 | CN1C(=O)c2cc(NC(=O)c3cccs3)ccc2OC[C@H]2O[C@@H](CC(=O)NCCN3CCCCC3)CC[C@H]21 | inactive
10 | CO[C@H]1CN(C)C(=O)c2ccc(NS(C)(=O)=O)cc2OC[C@H](C)N(C(=O)CN(C)C)C[C@H]1C | inactive
11 | Cc1cc(C)cc(Oc2ccc(NC(=O)C3CC=CCC3C(=O)O)cc2)c1 (stereo not drawn) | inactive
12 | CN1C(=O)c2cc(NC(=O)c3ccccc3F)ccc2OC[C@H]2O[C@@H](CC(=O)NCc3ccc4c(c3)OCO4)CC[C@@H]21 | inactive
13 | CCCCCn1c(=O)[nH]c2cc(C(=O)NCCN3C(C)CCCC3C)ccc2c1=O (stereo not drawn) | inactive
14 | CC1CCN(CCc2nc3cc(NC(=O)Nc4ccccc4)ccc3n2C)CC1 | inactive
15 | COCC(=O)Nc1ccc2c(c1)C(=O)N(C)[C@H]1CC[C@@H](CC(=O)NC3CCCC3)O[C@H]1CO2 | inactive
16 | CN(C)CCCNC(=O)C[C@@H]1CC[C@H]2[C@@H](COc3ccc(NC(=O)c4cccc(F)c4)cc3C(=O)N2C)O1 | inactive
17 | C[C@H]1CN([C@@H](C)CO)S(=O)(=O)c2ccc(C#CC3CCCCC3)cc2O[C@@H]1CN(C)C | inactive
18 | CNC(=O)C[C@H]1CC[C@@H]2[C@H](COc3ccc(NC(=O)Nc4cccc(F)c4)cc3C(=O)N2C)O1 | inactive
19 | CCOc1ccc(CCNC(=O)C2CCN(S(=O)(=O)N3CCC(C)CC3)CC2)cc1OCC | inactive

Row | SMILES | outcome
20 | C[C@@H]1CN([C@H](C)CO)S(=O)(=O)c2ccc(C3=CCCCC3)cc2O[C@@H]1CN(C)C(=O)Nc1ccc2c(c1)OCO2 | inactive
21 | C/C=C/c1ccc([C@H]2[C@@H](CO)N(C(=O)C3CC3)[C@H]2CN(C)C(=O)CC2CC2)cc1 | inactive
22 | CC(=O)c1ccc(Nc2nc3ccc(C)cc3n3cnnc23)cc1 | inactive
23 | CC(=O)Nc1ccc2c(c1)C(=O)N(C)[C@H]1CC[C@@H](CC(=O)NCc3ccc4c(c3)OCO4)O[C@@H]1CO2 | inactive
24 | Cc1ccnc(Nc2nc(-c3c(C)nc4sccn34)cs2)c1 | inactive
25 | CN1C(=O)c2cc(NC(=O)Nc3ccc(Cl)cc3)ccc2OC[C@H]2O[C@H](CC(=O)NCCN3CCCCC3)CC[C@H]21 | inactive
26 | CNC(=O)C[C@@H]1CC[C@H]2[C@@H](COc3ccc(NC(=O)NC(C)C)cc3C(=O)N2C)O1 | inactive
27 | O=C(NC[C@@H]1[C@H](c2ccccc2)[C@@H](CO)N1Cc1cccnc1)c1ccccn1 | inactive
28 | COCC(=O)NC[C@H]1N[C@H](CO)[C@H]1c1ccc(C2=CCCC2)cc1 | inactive
29 | CC(C)C(=O)Nc1ccc2c(c1)C(=O)N(C)[C@@H]1CC[C@H](CC(=O)NCC3CC3)O[C@H]1CO2 | inactive
30 | COc1ccccc1NC(=O)Nc1ccc2c(c1)C(=O)N(C)[C@H]1CC[C@H](CC(=O)Nc3ccc4c(c3)COC4)O[C@@H]1CO2 | inactive
31 | CC(=O)N1[C@H](CN(C)S(=O)(=O)c2ccccc2)[C@H](c2ccccc2)[C@@H]1CO | inactive
32 | CN(C)CCCN(C(=O)CCc1ccccc1)c1nc2ccc(Br)cc2s1 | inactive
33 | C[C@H](CO)N1C[C@H](C)[C@@H](CN(C)Cc2ccc(C(F)(F)F)cc2)Oc2ccc(NS(=O)(=O)c3ccc(Cl)cc3)cc2CC1=O | inactive
34 | COCC(=O)N1[C@H](CO)[C@@H](c2ccccc2)[C@H]1CN(C)C(=O)c1ccncc1 | inactive
35 | COc1cccc(NC(=O)Nc2ccc3c(c2)C(=O)N(C)C[C@@H](OC)[C@@H](C)CN[C@H](C)CO3)c1 | inactive
36 | Cc1noc(C)c1NC(=O)Nc1ccc2c(c1)C(=O)N(C)[C@@H]1CC[C@H](CC(=O)N[C@H]3CCN(Cc4ccccc4)C3)O[C@H]1CO2 | inactive
37 | O=C(Nc1ccccc1N1CCN(C(=O)c2ccc(Cl)cc2)CC1)c1cccnc1 | inactive
38 | O=C(Nc1ccc(Cl)c(C(F)(F)F)c1)c1ccco1 | inactive
